# Laboratory results as given in PubChem BioAssay.
# A number with no mark means an inactive call.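 Rule for the calls: active = compounds whose cell count with miR-34 switched on is under 0.7 times the count with it off; inactive = the rest.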
# Test: viability loss with induced miR-34 in A549 – imaging, A549 dox-inducible miR-34, nuclei and caspase counts, primary screen (AID 1347080); note: test concentration not given here
# Details: A549 miR-34 inducible, Hoechst nuclei count, 48 h; stronger effect = lower value; cell number ratio, induced over uninduced
row,SMILES,fold change
1,CC#CCC(C)[C@H](O)/C=C/[C@@H]1[C@H]2C/C(=C\CCCC(=O)O)C[C@H]2C[C@H]1O (some centres undefined),0.896
2,CCCCCCCCCCCCCCCCOC[C@H](COP(=O)([O-])OCC[N+](C)(C)C)OC,0.789
3,CC(C)CCOc1ccc(N)cc1,0.779
4,O=C(O)CCC/C=C\C[C@@H]1[C@@H](/C=C/[C@H](O)COc2cccc(C(F)(F)F)c2)[C@H](O)C[C@@H]1O,1.06
5,CN(C)C(=O)CCSC(SCCC(=O)O)c1cccc(/C=C/c2ccc3ccc(Cl)cc3n2)c1 (centres undefined),1
6,COc1ccc2c(c1)c(CC(=O)NCCc1ccccc1)c(C)n2C(=O)c1ccc(Cl)cc1,1.02
7,CC/C=C\C/C=C\C/C=C\C/C=C\CCCCCCC(=O)OCC,0.858
8,CCNC(=O)CCC/C=C\C[C@@H]1[C@@H](CC[C@@H](O)CCc2ccccc2)[C@H](O)C[C@@H]1O,0.901
9,CCCCCCC(Sc1nc(Cl)cc(NCc2ccc(-c3ccccc3)cc2)n1)C(=O)O (centres undefined),0.993
10,CCCCC/C=C\C=C\CCCCCCCCC(=O)O,1.07
11,C=C1C[C@H](O)[C@H](C/C=C\CCCC(=O)O)[C@H]1/C=C/[C@@H](O)CCCCC,0.988
12,CCCCCC(=O)OC[C@H](CO)OC(=O)CCCCC,0.964
13,C=C1O[C@@](CO)(n2cnc3c(N)ncnc32)[C@H](O)[C@@H]1O,0.941
14,COc1ccc(/C=C/c2cc(O)cc(O)c2)cc1O,0.915
